Experimental data as given in PubChem BioAssay (NCATS).
Results filed as inconclusive are left out. Activity calls are given as the source filed them. Calls come from the whole dose curve; as a rule, active = well fitted curve in the direction sought with a large enough effect; inconclusive = small, poorly fitted or top-dose-only effect, or another doubt; inactive = no such curve, though single readings can be large; an effect the other way counts as inactive or inconclusive.

How the values were obtained:
[1] = test system: Hek293T; assay: Primary qHTS to identify gynecologic anti-cancer compounds using libraries of approved drugs and bioactive compounds (AID 1345084); conditions: Gynecologic cancer cell panel viability, ATPlite luminescence, 48 h, control line for the selectivity index; series mostly up to 57.5 µM; note: nearly all actives have a fitted effect of over 55% in size
Summary of the method: (§1)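 Measured: luminescence after ATPlite addition (15 min, RT). Exposure: 48 h, 37 C, 5% CO2.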

[2] = test system: JEG-3; assay: as above; conditions: Gynecologic cancer cell panel viability, ATPlite luminescence, 48 h; series mostly up to 57.5 µM
Summary of the method: as §1

[3] = test system: OV90; assay: as above; conditions: Gynecologic cancer cell panel viability, ATPlite luminescence, 48 h; series mostly up to 57.5 µM
Summary of the method: as §1

[4] = test system: PA-1; assay: as above; conditions: Gynecologic cancer cell panel viability, ATPlite luminescence, 48 h; series mostly up to 57.5 µM
Summary of the method: as §1

[5] = test system: SKOV3; assay: as above; conditions: Gynecologic cancer cell panel viability, ATPlite luminescence, 48 h; series mostly up to 57.5 µM
Summary of the method: as §1

[6] = test system: Tov-21-G; assay: as above; conditions: Gynecologic cancer cell panel viability, ATPlite luminescence, 48 h; series mostly up to 57.5 µM
Summary of the method: as §1

[7] = test system: Tov112D; assay: as above; conditions: Gynecologic cancer cell panel viability, ATPlite luminescence, 48 h; series mostly up to 57.5 µM
Summary of the method: as §1

[8] = Drug repurposing screens with cells derived from glioblastoma tumor samples (AID 1345199); conditions: GBM patient neurospheres viability, ATP luminescence, 48 h; note: nearly all actives have a fitted effect of over 40% in size; note: potency is the fitted concentration of half-maximal effect
Summary of the method: (§2)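 Primary testing used CD133+ neurospheres from four GBM patients, seven concentrations, 48 h exposure and ATP-based viability; confirmation added three slower-growing patient lines.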

[9] = test system: astro; assay: as above; conditions: viability, ATP luminescence, 48 h; series mostly up to 45.9 µM
Summary of the method: as §2

[10] = at 20 µM (top of the series), tumour line C
[11] = at 21.2 µM (top of the series), tumour line B
% is set by controls: 0 for no effect and ±100 for the full control effect.

CN(C)CCOc1cc(-c2cn[nH]c2)ccc1NC(=O)C1COc2ccccc2O1 (stereo unspecified)
inactive: Potency [1] | Potency [2] | Potency [3] | Potency [4] | Potency [5] | Potency [6] | Potency [7]

N#Cc1ccc(Oc2ccc3c(c2)COB3O)cc1
inactive: Potency [1] | Potency [2] | Potency [3] | Potency [4] | Potency [5] | Potency [6] | Potency [7]

O=C1C(c2c(O)[nH]c3ccccc23)=Nc2ccccc21
inactive: Potency [1] | Potency [2] | Potency [3] | Potency [4] | Potency [5] | Potency [6] | Potency [7]

NC(=O)c1ccc(N(C(N)=O)c2c(F)cccc2F)nc1-c1ccc(F)cc1F
inactive: Potency [1] | Potency [2] | Potency [3] | Potency [4] | Potency [5] | Potency [6] | Potency [7]

COc1cc(Nc2nc3ccccc3nc2NS(=O)(=O)c2ccc(NC(=O)c3ccc(C)c(OC)c3)cc2)cc(OC)c1
inactive: Potency [1] | Potency [2] | Potency [3] | Potency [4] | Potency [5] | Potency [6] | Potency [7]

NS(=O)(=O)c1cc(Cl)c(Cl)c(S(N)(=O)=O)c1
inactive: Potency [1] | Potency [2] | Potency [3] | Potency [4] | Potency [5] | Potency [6] | Potency [7] | activity, negative = cell killing [8, 10] 4.89% | activity, negative = cell killing [8, 11] -0.766% | activity, negative = cell killing ([8]; at 21.2 µM (top of the series), tumour line D) 5.15% | activity, negative = cell killing ([8]; at 21.3 µM (top of the series), tumour line A) -15% | Potency [9]

COc1ccc(CCC(=O)Nc2nc3ccc(Cl)cc3s2)cc1OC
inactive: Potency [1] | Potency [2] | Potency [3] | Potency [4] | Potency [5] | Potency [6] | Potency [7]

CCCCC[C@H](O)C=C[C@H]1[C@H](O)CC(=O)[C@H]1CC=CCCCC(=O)O
inactive: Potency [1] | Potency [2] | Potency [3] | Potency [4] | Potency [5] | Potency [6] | Potency [7]

CCCCC(F)(F)[C@@]1(O)CC[C@H]2[C@H](CC(=O)[C@@H]2CCCCCCC(=O)O)O1
inactive: Potency [1] | Potency [2] | Potency [3] | Potency [4] | Potency [5] | Potency [6] | Potency [7] | activity, negative = cell killing ([8]; at 45.9 µM (top of the series), tumour line B) -4.88% | activity, negative = cell killing ([8]; at 45.9 µM (top of the series), tumour line D) -10.8% | activity, negative = cell killing ([8]; at 46.1 µM (top of the series), tumour line C) 12% | Potency [9]

CN1C(=O)C(Cc2c[nH]c3ccccc23)NC1=S (stereo unspecified)
inactive: Potency [1] | Potency [2] | Potency [3] | Potency [4] | Potency [5] | Potency [6] | Potency [7]

COc1cc2nccc(Oc3ccc(NC(=O)Nc4cc(C)on4)c(Cl)c3)c2cc1OC
inactive: Potency [1] | Potency [2]

CCN1C[C@H](C)n2c(c(O)c3c(=O)n(Cc4ccc(F)c(Cl)c4)nc(C(=O)NC)c32)C1=O
inactive: Potency [1] | Potency [2] | Potency [3] | Potency [4] | Potency [5] | Potency [6] | Potency [7]

CN(C)CCN(Cc1ccc(Cl)cc1)c1ccccn1
inactive: Potency [1] | Potency [2] | Potency [3] | Potency [4] | Potency [5] | Potency [6] | Potency [7] | activity, negative = cell killing [8, 10] -14.6% | activity, negative = cell killing [8, 11] -16.9% | Potency [9]
active: Potency ([8]; tumour line A) 10 µM

O=C(CC12CC3CC(CC(C3)C1)C2)Nc1cccc2nc(NCCNCCO)ccc12
inactive: Potency [1] | Potency [2] | Potency [3] | Potency [4] | Potency [5] | Potency [6] | Potency [7]

Cn1cnc(-c2cc3nccc(Oc4ccc(NC(=S)NC(=O)Cc5ccccc5)cc4F)c3s2)c1
inactive: Potency [1] | Potency [2] | Potency [3]

O=C(c1ccc(C(=O)N2CCC(N3CCCC3)CC2)c(Nc2ccccc2)c1)N1CCC(N2CCCC2)CC1
inactive: Potency [1] | Potency [2] | Potency [3] | Potency [4] | Potency [5] | Potency [6] | Potency [7]

CC1CCN(c2cc(N3CCN(C)CC3)ccc2NC(=O)c2cc(C#N)c[nH]2)CC1
inactive: Potency [1] | Potency [2] | Potency [3] | Potency [4] | Potency [5] | Potency [6] | Potency [7]

c1ccc(CNc2nc(N3CCOc4ccccc43)nc3c2CCCC3)cc1
inactive: Potency [1] | Potency [2] | Potency [3] | Potency [4] | Potency [5] | Potency [6] | Potency [7]

C[C@@H]1C[C@H]2[C@@H]3CCC4=CC(=O)C=C[C@]4(C)[C@@]3(F)[C@@H](O)C[C@]2(C)[C@@]1(O)C(=O)CO
inactive: Potency [1] | Potency [2] | Potency [3] | Potency [4] | Potency [5] | Potency [6] | Potency [7]

C[C@@]1(c2cc(-c3cncnc3)c(F)cc2F)CCSC(N)=N1
inactive: Potency [1] | Potency [2] | Potency [3] | Potency [4] | Potency [5] | Potency [6] | Potency [7]

CC1=C(C(=O)Nc2cc3cn[nH]c3cc2F)C(c2ccc(C(F)(F)F)cc2)CC(=O)N1 (stereo unspecified)
inactive: Potency [1] | Potency [2] | Potency [3] | Potency [4] | Potency [5] | Potency [6] | Potency [7]
